# This is a sample that favours compounds with a hit; in the whole collection about 0.54% have one here.
# Menin MLL FP TR: qHTS Assay for Inhibitors Targeting the Menin-MLL Interaction in MLL Related Leukemias: Competition With Texas Red Labeled MLL-derived Mutant Peptide. O00255. Menin + Texas Red MLL mutant peptide, fluorescence polarization. Potency, µM (highest dose often 61.6 µM), without a hit: at the highest dose FP activity change, negative = inhibition, actives largely listed as inhibitors. 0.23% of 270,000 active; active = well fitted inhibition curve with a large enough effect in the polarisation, with a control signal flat, not every such curve was filed as active; inconclusive = small, poorly fitted or top-dose-only effect, or effect the other way, or a change in a side signal; inactive = no such curve, though single readings can be large or run the other way; the % refers to the polarisation; also: potency is read from the fitted curve at half-maximal effect; % of control where 0% means no effect
# Target sequence (O00255 whole entry, looked up): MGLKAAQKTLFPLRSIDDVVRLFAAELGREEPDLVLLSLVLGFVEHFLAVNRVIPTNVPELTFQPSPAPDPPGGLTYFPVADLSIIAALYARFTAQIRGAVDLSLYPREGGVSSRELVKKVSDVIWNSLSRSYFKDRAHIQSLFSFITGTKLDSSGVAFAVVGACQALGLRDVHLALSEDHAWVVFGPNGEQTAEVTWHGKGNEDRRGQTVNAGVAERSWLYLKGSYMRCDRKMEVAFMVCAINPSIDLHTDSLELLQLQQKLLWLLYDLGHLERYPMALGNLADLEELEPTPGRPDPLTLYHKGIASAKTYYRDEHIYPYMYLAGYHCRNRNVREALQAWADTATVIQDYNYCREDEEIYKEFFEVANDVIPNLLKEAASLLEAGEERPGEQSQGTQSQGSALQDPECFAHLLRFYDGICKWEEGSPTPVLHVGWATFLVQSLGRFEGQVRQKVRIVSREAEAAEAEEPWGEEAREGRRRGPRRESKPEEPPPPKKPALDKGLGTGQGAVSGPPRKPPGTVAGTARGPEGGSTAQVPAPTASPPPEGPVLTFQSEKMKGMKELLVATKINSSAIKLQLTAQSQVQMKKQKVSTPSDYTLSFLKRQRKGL
# MLL CXXC-DNA inh: qHTS Fluorescence Polarization Assay for Inhibitors of MLL CXXC domain - DNA interaction; MLL-CXXC / FITC-HOXA9 DNA fluorescence polarization; 0.037% of 290,000 active; Potency, µM (titrated, usually from 115 µM), for the others: at the highest dose activity change, negative = inhibition, actives largely listed as inhibitors; Histone-lysine N-methyltransferase 2A (Homo sapiens), Q03164; active = well fitted inhibition curve with a large enough effect in the polarisation, with a control signal flat, not every such curve was filed as active; inconclusive = small, poorly fitted or top-dose-only effect, or effect the other way, or a change in a side signal; inactive = no such curve, though single readings can be large or run the other way; the % refers to the polarisation; also: potency is read from the fitted curve at half-maximal effect
#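 Fluorescence polarization: 7 uM MLL-CXXC (stock) preincubated 5 min with compounds, then 50 nM fluorescein-HOX-A9 DNA (stock) added; 30 min ambient. Buffer 50 mM Tris-HCl pH 7.5, 50 mM NaCl, 1 mM DTT, 0.05% BSA.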
# Akt phos inh: HTS Assay for Inhibitors of Akt Phophorylation: Primary Screen | AID 651550, 2012 | 0.32% of 360,000 active | activity change, % for hits at 50 µM | Neuro2A IGF-stimulated pAkt S473 HTRF, 20 min; stronger effect = lower value; in the data active = activity change below about -80%; inconclusive = mostly about -51% to -80%; also: % is scaled to controls: 0 for no effect and ±100 for the full control effect
#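 Single-point screen (50 µM final compound) in Neuro2A cells stimulated 20 min with 6 nM IGF at 37 deg C. After lysis, Ser473-phosphorylated Akt read by HTRF (ex 330 nm, em 615/665 nm) as the 665/615 ratio.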
# Menin-MLL FL inh: qHTS Assay for Inhibitors Targeting the Menin-MLL Interaction in MLL Related Leukemias: Competition With Fluorescein Labeled MLL-derived Peptide. Fluorescence polarization, fluorescein-MLL peptide displacement from menin. FP activity change, % at 61.4 µM. 290,000 tested, under 10 active. AID 1766, 2009; active = well fitted curve in the direction sought with a large enough effect in the polarisation, not every such curve was filed as active; inconclusive = small, poorly fitted or top-dose-only effect, or effect the other way, or a change in a side signal; inactive = no such curve, though single readings can be large or run the other way; the % refers to the polarisation; also: % of control where 0% means no effect
# mIDH1 inhibitor: qHTS for Inhibitors of mutant isocitrate dehydrogenase 1 (IDH1): qHTS. IDH1-R132H enzyme, NADPH consumption, diaphorase/resazurin fluorescence. Potency, µM (doses to about 76.6 µM), without a hit: top-dose activity change, negative = inhibition, usual class: inhibitors. 0.093% of 390,000 active. AID 602179, 2012; active = well fitted inhibition curve with a large enough effect; inconclusive = small, poorly fitted or top-dose-only effect; inactive = no such curve, though single readings can be large or run the other way; also: potency is read from the fitted curve at half-maximal effect; % is scaled to controls: 0 for no effect and ±100 for the full control effect; nearly all actives have a fitted effect of over 65% in size
#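 IDH1-R132H (0.5 ug/mL) preincubated 30 min with compound, then NADPH (0.016 mM) and alpha-KG (2 mM) added; 80 min at RT, pH 7.5. Remaining NADPH coupled via diaphorase/resazurin to fluorescence (540/590 nm); concentration-response curves normalized to no-enzyme control.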
# LDHA inh: qHTS assay for inhibitors of human lactate dehydrogenase; 0.15% of 480,000 active; activity change, % (values are at about 110 or 230 µM); AID 1347041, 2019; purified LDHA, NADH/diaphorase-resazurin fluorescence; stronger effect = lower value; in the data active = activity change below about -30%; inconclusive = mostly about -25% to -30%;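 also: plate controls were DMSO wells for no effect and wells without enzyme for full effect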
#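 Human LDH5 at 2 nM final in Tris HCl pH 7.4 with 0.06 mM NADH and 0.2 mM pyruvate, reacted 5 minutes at room temperature. Remaining NADH coupled via diaphorase/resazurin; resorufin fluorescence read at 0 and 20 minutes, normalized to enzyme-free and DMSO wells.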
# Active calls of the source: *; i = inactive; ? = inconclusive; / = no result shown; ! = a repeat was not active; [ ] = remark or other dose.
SMILES,Menin MLL FP TR,MLL CXXC-DNA inh,Akt phos inh,Menin-MLL FL inh,mIDH1 inhibitor,LDHA inh
COc1ccc(-c2csc3nc(-c4cccnc4)nc(N4CCC(C(N)=O)CC4)c23)cc1OC,10%,1%,i,2,?,-11
Cc1cccc(N(C(=O)Cc2cccs2)C(C(=O)NC2CCCC2)c2ccncc2)c1 (configuration not stated),-8%,37%,i,-1,-26%,0
CCCCc1c(CCC)c(=N)c2ccccc2n1C,-8%,6%,i,0,6%,-37*
Cc1cccc(CN(C)CCc2ccccn2)c1,-10%,-1%,i,5,5%,-22
O=C(Nc1ccc(Cl)cc1)Nc1nnc(CSCc2ccc(Cl)cc2)s1,7.9µM*,-19%,i,0,-4%,-8
O=C(CSc1ncc(S(=O)(=O)c2ccc(Cl)cc2)c(=O)[nH]1)Nc1cccc(C(F)(F)F)c1,/,/,/,/,?,-2
O=c1[nH]c(=O)n(Cc2ccccc2)c2nc(-c3ccco3)cc(C(F)(F)F)c12,2%,9%,-110%*,?,2%,-5
Cc1cccc(NC(=O)COc2ncnc3ccc(Br)cc23)c1C,/,/,/,/,/,-31*
N#CC1=C(S)N(c2ccccc2)C(c2ccc(-c3cccc(Cl)c3)o2)NC1=O (configuration not stated),2%,7%,i,4,41µM*,-1
O=C(CCS(=O)(=O)c1ccc(Br)cc1)Nc1ccc2c(c1)OCO2,8%,-13%,i,7,-4%,10
N#Cc1ccccc1COC(=O)c1ccccc1SCC1CCCO1 (configuration not stated),/,/,/,/,/,8
COCCCNC(=O)C1CCN(C(=O)C2C(C=C(C)C)C2(C)C)CC1 (configuration not stated),/,/,/,/,/,-2
O=C(Cn1c(SCC(=O)Nc2ccc(F)cc2)nc2ccccc21)NCc1ccccc1Cl,/,/,/,/,-19%,-32*
CC(=O)Nc1ccc(S(=O)(=O)N2CCC(n3cnc4cc(F)ccc43)CC2)cc1,-4%,33%,-106%*,-1,1%,-1
CC1CC(=O)c2cnc(Nc3ccccc3)nc2C1 (configuration not stated),9%,-5%,i,7,8%,3
Cc1ccccc1Oc1ccc2c(c1)[C@@H]1C[C@H](N(C)C(=O)c3cccnc3)[C@H]([C@H](C)O)C(=O)N1CC2,/,/,i,/,0%,-32*
COc1ccc(-c2nc(CS(=O)(=O)CC(=O)NCc3cccnc3)c(C)o2)cc1,/,/,/,/,/,2
Cc1ccc2c(CN(C)CCOc3ccc(F)cc3)cc(=O)oc2c1,/,/,/,/,/,-33*
CCOC(=O)c1ccc(NC(=O)CC2OCCN(CC)C2=O)cc1 (configuration not stated),0%,-3%,-118%*,8,-3%,-7
COC(=O)c1cc(NC(=O)c2ccccc2)c(=O)oc1/C=C/Nc1ccc(Oc2ccccc2)cc1,10µM*,?,i,?,-5%,-8
CC1CCCCC12NC(=O)N(CC(=O)Nc1sc3c(c1C(N)=O)CCC3)C2=O (configuration not stated),?,-11%,-120%*,?,1%,-2
CCOc1ccc(C(=O)Nc2cccc(-c3nc4ccccc4o3)c2C)cc1,/,/,/,/,/,21
CN(Cc1ccccc1)Cc1nc2c(c(=O)n(C)c(=O)n2C)n1CCc1ccccc1,/,/,i,/,1%,-31*!
COc1ccc(N(C(=O)c2ccco2)S(=O)(=O)c2cccs2)cc1,3%,226%,-113%*,0,0%,-2
COc1ccc(OC)c(CC(C#N)C(=O)Nc2cc(C)ccc2C)c1 (configuration not stated),/,/,/,/,/,-3
SMILES,Menin MLL FP TR,MLL CXXC-DNA inh,Akt phos inh,Menin-MLL FL inh,mIDH1 inhibitor,LDHA inh
Cc1cccc(CN2CCN(Cc3ccco3)CC2)c1,0%,-4%,i,5,3%,-32*
O=C(O)C1C2CCC(O2)C1C(=O)Nc1ccc(O)cc1 (configuration not stated),32µM*,-2%,i,/,1%,0
O=C(CSc1nnc(C2CC2)n1C1CC1)c1c[nH]c(C(=O)N2CCCC2)c1,/,/,/,/,/,-32*
O=C(Oc1cccc2cccnc12)c1ccco1,13%,-7%,-110%*,0,7%,2
COCCNC(=O)CN(c1ccc(OC)c(OC)c1)S(=O)(=O)c1ccc(C)cc1,/,3%,-129%*,3,0%,-2
COc1ccc(-c2oc(=O)c3cc(OC)c(OC)cc3c2-c2ccc3c(c2)OCO3)cc1,/,/,i,/,21%,-7
Fc1ccc(-c2noc(-c3ccccc3)n2)cc1,/,/,/,/,/,-18
CCOc1ccc(S(=O)(=O)N2CCN(C(=O)[C@H](C)NC(N)=O)CC2)cc1,/,/,/,/,/,9
COc1cccc2cc(C(=O)C3=C(O)C(=O)N(CCCN(C)C)C3c3ccncc3)oc12 (configuration not stated),-3%,11%,/,2,/,/
O=C(O)c1cccc(S(=O)(=O)Nc2ccc3oc(=O)sc3c2)c1,16%,0%,-114%*,8,0%,2
Cc1ccc(NC(=O)c2cc(=O)c3ccccc3o2)c(C)c1,1%,-2%,i,-2,4%,-3
COc1ccc(/C=C2\Oc3cc(OS(=O)(=O)c4ccccc4)ccc3C2=O)cc1,/,/,/,/,/,2
Cc1nc2c([nH]1)c(=O)n(C)c(=O)n2Cc1ccco1,16µM*!,9%,/,?,/,-2
Oc1cccc(C2c3[nH]c4ccccc4c3CCN2Cc2ccoc2)c1 (configuration not stated),?,0%,i,-2,-11%,-121*
CC(=O)Nc1ccc(NC(=O)COc2ccc3c(C)cc(=O)oc3c2C)cc1,/,/,/,/,/,4
Cc1ccc2c(COC(=O)C3(S(=O)(=O)c4ccccc4)CCCC3)cc(=O)oc2c1,/,/,/,/,/,6
CCCCCCn1c(SCC(=O)c2c(N)n(C)c(=O)n(C)c2=O)nc2ccccc21,1%,-15%,-98%*,-1,1%,-4
N#Cc1c(NCCO)nc(-c2ccco2)c2c1CCCC2,/,/,/,/,/,14
CN1/C(=C\C=C2/C(=O)Oc3ccccc3C2=O)C(C)(C)c2ccccc21,?,?,i,/,37µM*,-50*
CC(Cc1ccco1)NC(=O)c1cc2cc(S(=O)(=O)N(C)C)ccc2n1C (configuration not stated),/,/,/,/,/,2
Fc1ccccc1N1CCN(CC2CC3C=CC2C3)CC1 (configuration not stated),1%,-3%,i,-1,0%,-7
O=C(NCc1ccccc1)c1ccc(CSc2nc3cccnc3n2Cc2ccccc2F)cc1,/,/,/,/,-17%,-33*
CCN1CCN(C(=S)Nc2cccc(C(F)(F)F)c2)CC1,6%,4%,i,-3,4%,-2

# Bioassay records from PubChem BioAssay.
